Sampled rows, rich in hits. Any-hit rate of the full collection: about 5%.
SENP8 block-1 = inhibitors of human SENP8 protease | purified SENP8, Z-RLRGG-aminoluciferin cleavage, luminescence | 330,000 compounds, 1.2% hits | Q96LD8 | inhibition, % at 10 µM; in the data active = inhibition above about 50%
EBI2 block = EBI2 (human) antagonism | 360,000 compounds, 0.81% hits | P32249 | inhibition, % at 5 µM | EBI2 beta-arrestin recruitment, luminescence, 7a,25-OHC stimulated; in the data active = inhibition above about 38%;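 note: enzyme fragment complementation signal reports receptor beta-arrestin coupling in cells; 0% = agonist plus DMSO wells and 100% = wells without agonist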
SENP6 block = SENP6 protease inhibition; 330,000 compounds, 1.8% hits; Recombinant SENP6 catalytic domain, aminoluciferin luminescence; Q9GZR1; inhibition, % at 10 µM;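 active = inhibition above about 50% at the single tested dose, limit read from the data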;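 note: plate controls were DMSO wells with enzyme for no effect and DMSO wells lacking enzyme for full effect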
Target sequence (Q9GZR1 628-1112 limits assumed): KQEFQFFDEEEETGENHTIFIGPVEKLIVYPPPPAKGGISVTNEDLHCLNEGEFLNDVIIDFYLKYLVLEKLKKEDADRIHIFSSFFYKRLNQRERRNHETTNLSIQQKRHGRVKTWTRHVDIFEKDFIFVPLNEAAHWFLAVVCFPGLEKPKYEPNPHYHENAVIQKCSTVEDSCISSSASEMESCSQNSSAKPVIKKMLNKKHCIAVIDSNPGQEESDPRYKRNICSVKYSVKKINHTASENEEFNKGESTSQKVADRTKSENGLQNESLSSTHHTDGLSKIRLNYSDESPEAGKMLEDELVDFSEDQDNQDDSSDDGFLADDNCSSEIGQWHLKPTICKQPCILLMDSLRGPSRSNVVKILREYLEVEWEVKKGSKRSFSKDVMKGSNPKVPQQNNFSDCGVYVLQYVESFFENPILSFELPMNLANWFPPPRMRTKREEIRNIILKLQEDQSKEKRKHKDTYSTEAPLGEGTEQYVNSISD
AHR act = human AHR activation. AHR-responsive luciferase reporter cells, luminescence. activation, % at 5 µM. 320,000 compounds, 2.5% hits; in the data active = activation above about 47%;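 note: 0% = vehicle wells and 100% = reference agonist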
SENP7 inh = blocks the human protease SENP7; inhibition, % at 5 µM; 330,000 compounds, 1.5% hits; recombinant SENP7, Z-RLRGG-aminoluciferin luminescence, 40 min; Q9BQF6;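 active = inhibition above about 50% at the single test dose, limit read from the data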;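 note: plate controls were DMSO with enzyme for no effect and no enzyme buffer wells for full effect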
SENP8 block-2 = inhibitors of human SENP8 protease; Q96LD8; recombinant SENP8, Nedd8 substrate fluorescence; inhibition, % at 20 µM; 360,000 compounds, 0.64% hits; AID 602440; in the data active = inhibition mostly above about 40%, no sharp cut-off; inactive = mostly below about 27%
The depositor's hits bear a star; i = inactive; / = not tested or not shown.

SMILES	SENP8 block-1	EBI2 block	SENP6 block	AHR act	SENP7 inh	SENP8 block-2
N#C/C(=C(/O)CSc1ccccn1)c1nc2ccccc2s1	6	-12	8	51*	-6	-8
O=C1CCn2nc(-c3ccc(Cl)cc3)cc2N1	-2	-4	18	48*	15	17
Cc1cc(SCC(=O)c2ccc3c(c2)OCO3)nc2ccccc12	1	-2	-5	64*	-2	1
CCc1ccc(NC(=O)CSc2nnc(Cn3c(=O)sc4ccccc43)n2C)cc1	-1	3	-6	78*	2	19
Cc1[nH][nH]c(=O)c1N=Nc1ccc(Cl)cc1	28	-2	49	51*	37	22
Nc1c(C(=O)N2CCOCC2)sc2nc3c(cc12)CCC3	-5	-5	10	33	3	13
O=C(C=Cc1ccc2c(c1)OCO2)c1ccccc1	/	2	/	/	/	-57
COc1cc(/C=C/C(=O)NC2CCCCC2)cc(OC)c1OC	-9	1	-12	2	-1	-74
COc1ccccc1N=Nc1ccc(N)c(C)c1	12	9	34	60*	35	26
COc1cccc(C(=O)N/N=c2\sc3ccccc3n2C)c1	-3	-6	1	73*	4	17
O=C(Nc1ccccn1)c1ccc(C(=O)c2ccccc2)cc1	19	-1	50	11	45	9
COc1ccc2c(c1)c1nnc(SCC(=O)N3C(C)CCCC3C)nc1n2C (stereo unspecified)	-2	-14	-6	50*	-6	17
COc1ccc(CNC(=O)COC(=O)/C=C/c2cccc(Br)c2)cc1	5	4	-4	7	1	19
CCc1cccc2c(C=C(C#N)C#N)cn(CC(=O)N3CCCCCC3)c12	-2	3	-9	0	6	7
O=C(Nc1ccc2c(c1)C(=O)NC2=O)c1cccc(C(F)(F)F)c1	-1	7	0	53*	2	-373
S=c1[nH]c(-c2ccccc2)cn1/N=C/c1ccccc1Br	-4	15	-3	62*	9	15
CN(C)c1nc2ccccc2c(N)c1-c1ccccc1	5	8	-13	55*	-6	-18
COc1ccc(C(=O)CC(=O)C(=O)Nc2cc(Cl)c(OC)cc2OC)cc1	1	-15	-15	77*	-12	12
Cc1nc(NC(=O)COc2ccccc2)sc1C(=O)Nc1ccccc1	3	-11	9	66*	20	26
COc1ccc(-c2cc(C(=O)N3CCN(c4ccccc4)CC3)no2)cc1	-5	33	-10	3	-8	6
CCOC(=O)c1c(C)oc2cc(Br)c(OC(=O)N3CCOCC3)cc12	-6	7	-12	52*	-1	13
C/C(=N\N=C(N)N)c1ccc(C)c(C)c1	5	1	10	59*	0	-454
CC(C)C[C@H]1C(=O)N2CCC[C@H]2[C@]2(O)O[C@](NC(=O)C3C=C4c5cccc6[nH]c(Br)c(c56)C[C@H]4N(C)C3)(C(C)C)C(=O)N12 (stereo partly specified)	3	90*	4	2	2	-94
COc1ccc(-c2csc(C(C)(O)c3cccnc3)n2)cn1 (stereo unspecified)	/	-2	/	/	/	14
CC(C)(C)N1CC23CCC(C[C@@H]2C1=O)O3 (stereo partly specified)	-7	0	-4	0	3	12
SMILES	SENP8 block-1	EBI2 block	SENP6 block	AHR act	SENP7 inh	SENP8 block-2
O=C(c1cccn2c(=O)c3cc(Br)ccc3nc12)N1CCN(c2ccccn2)CC1	2	-16	-2	74*	7	-237
CCOc1ccc(-c2nnc3ccc(SCC(=O)Nc4nc5ccccc5s4)nn23)cc1	-11	1	-16	73*	4	-111
COc1ccc(CNC(=O)CN(c2ccc(C(C)C)cc2)S(=O)(=O)c2c(C)noc2C)cc1	-4	15	-8	2	-7	14
O=C(Cn1cncn1)N/N=C/c1cccc(Cl)c1	-6	18	-9	5	2	26
CC(OC(=O)C1CCN(S(=O)(=O)c2ccc(Cl)cc2)CC1)C(=O)NC1CCCCC1C (stereo unspecified)	2	16	-7	-1	-3	2
CN(C)S(=O)(=O)Oc1ccsc1C(=O)Nc1ccc(Br)cc1	6	9	11	11	-1	11
COc1ccc(-c2cc(-c3c(O)c(OC)c4occc4c3OC)[nH]n2)cc1	-25	4	-27	69*	-10	6
CCOc1cccc(/C=N/NC(=O)c2cc(C3CC3)[nH]n2)c1O	-10	6	-7	53*	10	-20
Cc1ccn2c(NC(=O)C(C)(C)Oc3ccc(Cl)cc3)c(-c3cccs3)nc2c1	-11	42	5	8	6	-409
CSc1nc2cc(C)nn2c(-c2ccccc2)c1C#N	0	-9	1	1	-4	7
Cc1ccc(C(=O)Nc2cccc(C(=O)N/N=C/c3ccc(O)cc3)c2)cc1	-18	-2	-6	56*	-7	-39
CC(C)N1CCC2(CC1)N=C(c1ccc3c(c1)OCO3)CC(c1cc(Cl)ccc1O)N2 (stereo unspecified)	18	15	28	76*	-9	-24
O=C(O)CNc1nc(-c2ccccc2)nc2c1oc1ccccc12	4	-3	-6	21	6	13
CCCC(=O)Nc1cccc(NC(=O)c2ccc3c(c2)OCCO3)c1	14	-3	-2	8	-7	9
Cc1ccc(NC(=O)c2ccco2)c(NC(=O)c2ccc(Cl)cc2)c1	-2	-2	-6	56*	6	13
CCOC(=O)N1CCN(C(=O)c2cccn3c(=O)c4cc(Cl)ccc4nc23)CC1	-4	-4	-12	91*	0	-304
Cc1ccc(N=c2sc(C)c(C)n2C)cc1	-11	-13	-16	77*	-16	16
OCCCn1c(CCNc2nc(-c3ccc(F)cc3)cs2)nc2cc(C(F)(F)F)ccc21	4	14	-12	51*	3	13
O=C(NCc1ccccc1)C1CCCN(C(=O)NCc2ccccc2)C1 (stereo unspecified)	-9	-6	5	1	-8	12
CCC(C)(C)C1CCC(=NNc2nc3ccccc3[nH]2)CC1 (stereo unspecified)	1	5	-3	50*	7	-18
CN=c1sc2c(n1C)C(=O)c1ccccc1C2=O	/	-12	/	/	/	73*
Cc1cccc(NC(=O)CSc2ccc(-c3cccnc3)nn2)c1	-3	-4	8	50*	3	3
Cc1ccc(-c2csc3nc(C)n(-n4c(C)ccc4C)c(=O)c23)o1	1	19	-1	-1	2	-64
CCOc1ccc(-c2nnc3ccc(SCC(=O)Nc4nc5ccc(C)cc5s4)nn23)cc1	-10	3	-26	63*	-6	-125
O=C(N/N=C/c1ccc(-c2ccccc2[N+](=O)[O-])o1)[C@H]1C[C@@H]1c1ccccc1	12	3	22	69*	4	-2

High-throughput results from PubChem BioAssay.
